# According to PubChem BioAssay AID686979 (National Center for Advancing Translational Sciences (NCATS), 2013):
# Several values for one entry are separate records, joined by “and”; a condition that tells them apart may be missing. Equal values may be shown once. The whole screen tested about 420,000 compounds, of which about 50,000 (12%) were called active. Entries that show only a call come without a potency. About 26% were inconclusive and are not listed. Calls follow the shape of the dose curve; as a rule, active = well fitted inhibition curve with a large enough effect; inconclusive = small, poorly fitted or top-dose-only effect; inactive = flat fitted curve, though single readings scatter. The full list was thinned out, with actives kept by preference.
# Experiment: qHTS for Inhibitors of human tyrosyl-DNA phosphodiesterase 1 (TDP1): qHTS in cells in presence of CPT; also: nearly all actives have a fitted effect of over 55% in size
# Conditions: chicken DT40 Tdp1-/-;hTDP1 cells + 20 nM CPT, ATP luminescence, 48 h; series mostly up to 46.2 µM
# Summary of the method: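 Cell growth measured by CellTiter-Glo luminescence after a minimum 48 h, 37 C compound exposure with 20 nM CPT in Tdp1-knockout DT40 cells stably expressing hTDP1, seeded 400/well; qHTS titration format.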
# Potency is read from the fitted curve at half-maximal effect.
row,SMILES,Potency
1,COc1ccc(NC(=O)CCCC(=O)c2ccccc2)cc1,inactive
2,CCN(CC)S(=O)(=O)c1ccc(N2CC(C(=O)NCc3cccnc3)CC2=O)cc1 (stereo not given),inactive
3,COc1cc(OC)cc(C(=O)NCC(=O)N2CCCCCCC2)c1,inactive
4,NC(=O)CC[C@@H]1NC(=O)[C@@H]2CCCN2C(=O)c2cc([N+](=O)[O-])cc(F)c2NCCC[C@@H](C(N)=O)NC1=O,inactive
5,O=C(CN1CCN(C2CCCCC2)CC1)Nc1ccccc1N1CCCCC1,29.1 µM (active)
6,CN(c1ccccc1)S(=O)(=O)c1ccc(Cl)c(C(=O)OCC(N)=O)c1,inactive
7,Cc1ncn(C23CC4CC(CC(O)(C4)C2)C3)n1,inactive
8,CCOC(=O)c1c(C)n(C)c2ccc(OC)c(NC(=O)CN3CCC4(CC3)OCCO4)c12,inactive
9,CCC(=O)N1CCc2cc(Br)cc(S(=O)(=O)CCC(=O)N3CCN(c4ccc(F)cc4)CC3)c21,20.6 µM (active)
10,CCOC(=O)c1c(NC(=O)c2ccc(S(=O)(=O)N3CCCC(C)C3)cc2)sc2c1CCN(C(C)C)C2 (stereo not given),8.2 µM (active)
11,CCOc1ccc(-c2nc(C)sc2CC(=O)O)cc1,inactive
12,O=C(COC(=O)c1ccncc1)Nc1ccc2c(c1)OCO2,inactive
13,COCCOC(=O)c1c(C)oc2cc(Br)c(OCC(N)=O)cc12,inactive
14,NC1=NC2(CCCCC2)N(c2ccc(F)cc2F)C(N)=N1,inactive
15,S=c1[nH]nc2c3c4c(sc3ncn12)CCCC4,inactive
16,CC(=O)Nc1cccc([N+](=O)[O-])c1,inactive
17,O=C(COC(=O)c1ccccn1)NNC(=O)c1ccc([N+](=O)[O-])cc1,inactive
18,COc1ccc(N(C)C(=O)CCS(=O)(=O)c2cccc3nsnc23)cc1,inactive
19,O=c1[nH]c2ccc(S(=O)(=O)N3CCCC3)cc2[nH]1,inactive
20,Cc1ccc(NC(=S)NCCN2CCOCC2)cc1,inactive
21,CCc1cccc(CC)c1NC(=S)Nc1ccc2cn[nH]c2c1,inactive
22,CCCCN1C(N)=NC[C@@H]1Cc1ccccc1,7.31 µM (active)
23,Nc1nnc(SCC(=O)Nc2ccc3nc(SCC(=O)Nc4ccccc4)sc3c2)s1,13 µM (active)
24,Cc1cc2nc(C(F)(F)F)cc(-c3cccs3)n2n1,inactive
25,O=Cc1cn(-c2ccccc2)nc1-c1ccccn1,inactive
26,Nc1ccc(C(=O)Nc2ccccc2N)cc1,2.37 µM (active) and 5.8 µM (active)
27,CNC[C@@H]1Oc2c(NS(C)(=O)=O)cccc2C(=O)N([C@@H](C)CO)C[C@H]1C,inactive

row,SMILES,Potency
1,Cc1cc(C)nc(NC(=O)c2cccc([N+](=O)[O-])c2)c1,inactive
2,CC1CCN(c2nc3c(c(=O)[nH]c(=O)n3C)n2CCCc2ccccc2)CC1,16.4 µM (active)
3,CC(C)CC(=O)N1CCN(Cc2ccccc2Br)CC1,inactive
4,Cc1ccccc1CN1CCC(CNC(=O)c2cc3ccc4cccnc4c3[nH]2)CC1,16.4 µM (active)
5,Cc1ccc(NS(=O)(=O)c2cccs2)cc1S(=O)(=O)N1CCCCCC1,inactive
6,CCC1(CC)NC(=O)N(CC(=O)OCC(=O)c2cc(C)c(C)cc2C)C1=O,inactive
7,Cc1ccc(NC(=S)NC(=O)c2ccc(-c3ccccc3)cc2)cc1,6.51 µM (active)
8,COc1ccc(NC(=O)N2CCCn3nc(C)cc32)cc1OC,inactive
9,Cc1cc(NC(=O)CSc2nnc(-c3ccco3)n2N)no1,inactive
10,Cc1cccc2c1cnn2C(=O)CCC(=O)NC1CCCCC1,inactive
11,O=C(COC(=O)c1ccc2c(c1)OCCO2)NCc1ccccc1Cl,inactive
12,CCn1c(=O)c2ccccc2n(CC(=O)N2CCCc3ccccc32)c1=O,inactive
13,COC(=O)c1cc(-c2cccs2)nc2ccccc12,inactive
14,Cc1cc(Cl)ccc1OCc1nc(-c2ccncc2)no1,inactive
15,COc1ccc(C(=O)NCC2CCCO2)cc1S(=O)(=O)NCc1ccc(Cl)cc1 (stereo not given),inactive
16,CC(C)(C)C1CCC(C(=O)NCC(c2cccs2)N2CCOCC2)CC1 (stereo not given),16.4 µM (active)
17,COC(=O)[C@@H]1C[C@H]2CC[C@H](O)C[C@H]2N1Cc1ccc(N2CCN(C)CC2)cc1,inactive
18,COc1cc(C(O)c2nc(-c3cccc(C(=O)O)c3)cs2)ccc1F (stereo not given),inactive
19,CCCNC(=O)c1cc(C2CCCN(C(=O)c3ccc4c(c3)CCO4)C2)on1 (stereo not given),inactive
20,CCn1c2ccccc2c2nnc(N3CCN(c4cc(C)ccc4C)CC3)nc21,inactive
21,CNC(=S)N/N=C/c1ccc(N2CCOCC2)s1,4.61 µM (active)
22,COc1cccc2cc(C(N)=O)/c(=N\NC(=O)c3ccccc3)oc12,inactive
23,Cc1ccc(-n2cnc3cc(C(=O)NCCC4=CCCCC4)ccc32)cc1Cl,18.4 µM (active)
24,Cc1ccc(N(CCC(=O)O)S(=O)(=O)c2cccc(C(F)(F)F)c2)cc1,inactive
25,CN(C)S(=O)(=O)c1ccc(C(=O)NCC2(N3CCOCC3)CCCCC2)cc1,inactive
26,COc1ccc(-c2nc(SCC(=O)N3CCCC3)n[nH]2)cc1,inactive
27,CC(C)CC(=O)c1c[nH]c(C(=O)NCc2ccccc2)c1,inactive

row,SMILES,Potency
1,COc1ccc(C2CC(=O)NC(=O)C2)cc1,inactive
2,CC1(C(=O)NCc2ccco2)Cc2c(-c3ccc4c(c3)OCO4)ccnc2O1 (stereo not given),0.82 µM (active)
3,COc1ccc(S(=O)(=O)NC(=O)C2(C)CCN2C(=O)COc2ccc(Cl)cc2)cc1 (stereo not given),inactive
4,COc1ccc2[nH]c(=S)cc(C)c2c1,inactive
5,O=C(Nc1ccccc1)/C(=C/c1ccc([N+](=O)[O-])cc1)NC(=O)c1ccccc1,inactive
6,O=C(CSc1nc2ccccc2c(=O)n1Cc1ccc(F)cc1)NCC1CCCO1 (stereo not given),inactive
7,COCCNc1nc(N)c([N+](=O)[O-])c(N2CCCCCC2)n1,inactive
8,Cc1cc(O)ccc1NC1=CC(=O)CC(C)(C)C1,inactive
9,COc1ccc(OCCC(=O)c2ccc(OC)cc2)cc1,2.59 µM (active)
10,O=C(CN(CC1CCCO1)C(=O)CNS(=O)(=O)c1ccc(F)cc1)NCc1ccco1 (stereo not given),inactive
11,O=C1CSc2ccc(S(=O)(=O)NCc3ccccc3)cc2N1,inactive
12,O=c1c(-c2ccccc2Cl)c[nH]n1-c1ccccc1,inactive
13,CC1CCCCC1NC(=O)c1cn(C)c2ccc(S(=O)(=O)N3CCOCC3)cc2c1=O (stereo not given),inactive
14,C=CC(=O)Nc1ccc(Nc2ccnc(Nc3ccc(N4CCN(C)CC4)cc3)n2)cc1,9.2 µM (active)
15,Cc1cc(N/N=C/c2ccccc2F)c2ccccc2n1,inactive
16,COCCOC(=O)C1=C(C)NC(=O)NC1c1cc2c(cc1Br)OCO2 (stereo not given),inactive
17,CN(C)c1cc[n+](Cc2ccccc2)cc1,0.58 µM (active)
18,O=c1oc2ccccc2c(NC2CCCCC2)c1NS(=O)(=O)c1ccc(Cl)cc1,inactive
19,O=C(OCN1C(=O)c2ccccc2C1=O)/C(=C\c1ccco1)NC(=O)c1ccccc1,inactive
20,CCOc1ncccc1C(=O)OCC(=O)N1c2ccccc2CC1C (stereo not given),inactive
21,CCc1cc(C(=O)Nc2nnc(C3CC3)s2)sc1C,inactive
22,COc1ccc(NC(=O)CCn2ccnc2)c(OC)c1,inactive
23,CCC(=O)NC(NCC1CCCO1)C(Cl)(Cl)Cl (stereo not given),inactive
24,O=C(CO/N=C/c1ccc(OC(F)F)cc1)NCc1ccc(F)cc1,inactive
25,CCCS(=O)(=O)N1CCN=C1SCc1cccc(F)c1,inactive
26,CCOC(=O)C1CCCN(C(=O)Cn2ncc3c(=O)oc4ccc(C)cc4c32)C1 (stereo not given),inactive
27,CCN(C(=O)Cn1c(=O)nc(-c2ccccc2)c2cc(Cl)ccc21)c1cccc(C)c1,inactive

row,SMILES,Potency
1,COc1cccc(NC(=S)NCc2ccco2)c1,inactive
2,Cc1cc(N2CCOCC2)nc(-c2ccc(Br)cc2)n1,inactive
3,C=CCOc1ccccc1/C=N/NC(=O)Cc1ccccc1,inactive
4,COC(=O)C[C@H]1C[C@@H]2c3cc(N(C)C)ccc3O[C@@H]2[C@H](CO)O1,inactive
5,O=C(COc1ccccc1F)NC1CC1,inactive
6,CCOC(=O)c1c(C)[nH]c(CCC(=O)NCCCN2CCN(c3cccc(Cl)c3)CC2)c1C,13 µM (active)
7,SCc1nc2ccc(Cl)cc2[nH]1,5.62 µM (active)
8,C/C(CC(=O)Nc1cccc(F)c1)=N\NC(=O)C(=O)NC1CCCCC1,inactive
9,CCc1ccc(NC(=O)CS(=O)CC(=O)N2CCN(c3ccccc3F)CC2)cc1 (stereo not given),inactive
10,O=C(NC1CCN(Cc2ccccc2)CC1)c1cc(Br)c(Br)[nH]1,18.4 µM (active)
11,CCOC(=O)c1ccc(-n2c(CCC(=O)O)ccc2-c2ccccc2)cc1,inactive
12,COc1ccc(-c2ccc(C(=O)NC(C)C)c3occc23)c(C)c1,14.6 µM (active)
13,Oc1ccc(Br)cc1/C=N/Nc1ccccn1,1.64 µM (active)
14,CSc1ncnc2c1ncn2CCCNCc1cccs1,inactive
15,Cc1nnc(NC(=O)CCCOc2ccccc2)s1,inactive
16,O=C(O)C1CCCN1C1=NS(=O)(=O)c2ccccc21 (stereo not given),inactive
17,CCOC(=O)C1=C(O)CSC1=Nc1cccc(Cl)c1,inactive
18,O=C(NNC(=O)c1ccccc1[N+](=O)[O-])Nc1ccccc1C(F)(F)F,inactive
19,CC1=C(C(=O)OCc2ccccc2)C(c2ccco2)n2ncnc2N1 (stereo not given),23.1 µM (active)
20,O=C(CCNC(=O)c1ccc(Br)cc1)NCC(c1ccco1)N1CCCCC1 (stereo not given),inactive
21,CN(Cc1ccco1)c1cc(-c2ccccc2C(F)(F)F)ncn1,inactive
22,CC(C)CNc1ncnc2c1nnn2C,inactive
23,COc1ccccc1C(=O)Nc1ccnn1C1CCN(C(=O)C(C)(C)C)CC1,inactive
24,COCCn1c(C)cc(C(=O)CN2c3cccc4cccc(c34)S2(=O)=O)c1C,inactive
